# TDP1 cell CPT – DT40-hTDP1 cell growth loss with CPT. chicken DT40 Tdp1-/-;hTDP1 cells + 20 nM CPT, ATP luminescence, 48 h. Potency, µM (top dose mostly 46.2 µM), inactives show at the highest dose activity change, negative = growth inhibition, actives largely listed as inhibitors. 420,000 tested, 12% active. AID 686979; note: potency is the fitted concentration of half-maximal effect; % is set by controls: 0 for no effect and ±100 for the full control effect; nearly all actives have a fitted effect of over 55% in size
#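 Chicken DT40 Tdp1-/- cells stably complemented with human TDP1 were seeded at 400 cells/well in medium containing 20 nM camptothecin, exposed to pin-transferred compounds, and grown at 37 °C for at least 48 hr. Viability was read as ATP luminescence.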
# HepG2 viability – HepG2 cytotoxicity, counter-screen for TGF-b inhibitors | HepG2 CAGA-GFP viability, ATP luminescence, 18 h | Potency, µM (series often up to 46.1 µM), for inactives: at the top dose activity change, negative = cytotoxicity, most hits filed as cytotoxic | 410,000 tested, 0.76% active | AID 588856; note: potency is the fitted concentration of half-maximal effect
#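 HepG2 CAGA-GFP cells (1000/well, DMEM with 1% FBS) received compound, then TGF-beta at 500 pg/mL final, and were incubated 18 hours at 37 degrees C. Viability was read by CellTiter-Glo luminescence. Media-only wells were set as complete cell-killing and DMSO as no toxicity.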
# TGFb SMAD3 inh – blocks TGF-b signaling; HepG2 CAGA-GFP TGF-b/SMAD3 reporter, GFP fluorescence, 18 h; TGF-beta stimulated, 500 pg/mL final; Potency, µM (doses to about 46.1 µM), inactives show at the highest dose activity, negative = inhibition, usual class: inhibitors; 410,000 tested, 1.2% active; AID 588855; note: potency is the fitted concentration of half-maximal effect; % is set by controls: 0 for no effect and ±100 for the full control effect; nearly all actives have a fitted effect of over 65% in size
#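 Cell-based qHTS in HEPG2 carrying a CAGA-GFP Smad reporter; compounds added before 500 pg/mL final TGF-beta, 18 h incubation at 37 degrees C, GFP fluorescence quantified per cell by imaging cytometry.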
# IL1B secr inh – inflammasome signaling inhibition, IL-1 beta readout. THP-1 LPS/ATP IL-1B secretion, AlphaLISA, 16 h; stronger effect = lower value. activity change, % at 57.5 µM. 360,000 tested, 4.7% active; in the data active = activity change below about -50%; inconclusive = mostly about -30% to -49%; note: % is set by controls: 0 for no effect and ±100 for the full control effect
#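 Secreted IL-1B measured by AlphaLISA bead assay after 16 h compound exposure of THP-1 cells; compounds (final up to 57.5 uM) added 1 h before LPS (250 ng/mL) and ATP (1.25 mM) stimulation; lower signal means less secretion.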
# DT40 TDP1 no CPT – qHTS for Inhibitors of human tyrosyl-DNA phosphodiesterase 1 (TDP1): qHTS in cells in absence of CPT | DT40 Tdp1-/- hTDP1 cells, no CPT, ATP luminescence, 48 h | Potency, µM (titrated, usually from 46.2 µM), for inactives: top-dose activity change, negative = growth inhibition, actives largely listed as inhibitors | 420,000 tested, 15% active; note: potency is the fitted concentration of half-maximal effect; % is set by controls: 0 for no effect and ±100 for the full control effect; nearly all actives have a fitted effect of over 55% in size
#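 Seeded 400 DT40-hTDP1 cells/well (vehicle DMSO, no 20 nM CPT); pinned compounds; ≥48 hr at 37 °C; CellTiter-Glo luminescence as viability measure.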
# ASM inhibitor – human S-ASM enzyme inhibition; 340,000 tested, 0.006% active; placental ASM, HMU-PC fluorogenic substrate, 60 min; Potency, µM (doses to about 57.5 µM), for the others: at the top dose activity change, negative = inhibition, actives largely listed as inhibitors; note: potency is the fitted concentration of half-maximal effect
# Target sequence (P17405 47-631 limits assumed): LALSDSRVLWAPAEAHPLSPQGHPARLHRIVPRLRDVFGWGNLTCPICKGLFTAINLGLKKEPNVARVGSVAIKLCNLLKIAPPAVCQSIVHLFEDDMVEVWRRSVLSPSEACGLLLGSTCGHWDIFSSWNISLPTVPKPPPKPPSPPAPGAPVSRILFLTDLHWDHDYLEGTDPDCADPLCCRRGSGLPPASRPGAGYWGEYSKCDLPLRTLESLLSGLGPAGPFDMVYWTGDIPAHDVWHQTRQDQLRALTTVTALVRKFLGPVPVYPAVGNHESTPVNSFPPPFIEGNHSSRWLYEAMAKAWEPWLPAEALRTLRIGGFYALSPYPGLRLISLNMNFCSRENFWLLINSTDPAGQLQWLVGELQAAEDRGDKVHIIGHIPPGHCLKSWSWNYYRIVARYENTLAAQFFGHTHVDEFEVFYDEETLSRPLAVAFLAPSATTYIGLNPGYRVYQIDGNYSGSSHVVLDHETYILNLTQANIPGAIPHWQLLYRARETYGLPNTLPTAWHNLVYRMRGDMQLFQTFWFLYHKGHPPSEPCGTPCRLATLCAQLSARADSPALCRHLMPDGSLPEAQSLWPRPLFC
#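 Steps: dispense placental human ASM, pin compound, wait 10 min at room temperature, add HMU-PC0 substrate at 9 uM final, incubate 60 min at 37 °C, add stop solution raising pH to 10, read fluorescence.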
# * hit, by the source's call; i = inactive; ? = inconclusive; nt = no result shown; ! = repeats disagree. Shown are actives, neighbours in structure and some others; about 19% of the full set was active somewhere. Unless noted, calls come from the whole dose curve; as a rule, active = well fitted curve in the direction sought with a large enough effect; inconclusive = small, poorly fitted or top-dose-only effect, or another doubt; inactive = no such curve, though single readings can be large; an effect the other way counts as inactive or inconclusive.
SMILES,TDP1 cell CPT,HepG2 viability,TGFb SMAD3 inh,IL1B secr inh,DT40 TDP1 no CPT,ASM inhibitor
Cc1ccccc1Cc1ccc(Cl)nn1,-4%,3%,-6%,1,3%,4%
COc1ccc(OC)c2cc3ccccc3cc12,0.73µM*,-7%,-6%,0,0.92µM*,12%
COc1cc(-c2cc(=O)c3c(O)c(OC)c(OC)cc3o2)cc(OC)c1O,16µM*,-33%,1%,-19,?,-7%
CCOC(=O)c1c(NC(=O)CN2CCN(c3ccc(Cl)cc3)CC2)sc(C)c1C,?,1%,-14%,19,?,-5%
CN(c1ccccc1)S(=O)(=O)c1ccc(NC(=O)c2cccs2)cc1,?,-4%,?,-60*,?,-11%
O=c1c2ccccc2nc(-c2ccc(Cl)c(Cl)c2)n1O,6.5µM*,-26%,?,27,5.2µM*,0%
Cc1ccc(C)c(-c2nn(-c3cc(N4CCN(CCO)CC4)ccc3[N+](=O)[O-])c(=O)c3ccccc23)c1,?,-11%,?,?,26µM*,-21%
COc1cccc(NC(=O)c2ccc(C(=O)c3ccccc3)o2)c1,?,-12%,-29%,?,18µM*,-4%
COCCNC(=O)CN1C(=O)NC2(CCCc3cc(OC)ccc32)C1=O (stereo unspecified),8%,5%,-1%,21,1%,2%
N#Cc1cc([N+](=O)[O-])ccc1NCCCn1ccnc1,10%,-12%,-16%,24,-20%,-4%
CCCOc1ccc(-c2nc(N3CCN(CC)CC3)c3ccccc3n2)cc1,?,-51%,?,-57*,29µM*,-12%
O=S1(=O)c2cccc3cccc(c23)N1CCCN1CCN(c2ccc(F)cc2)CC1,?,nt,nt,nt,21µM*,nt
COc1ccc(N2CCN(C(=O)c3ccc(N(C)S(=O)(=O)c4ccc(C)cc4)cc3)CC2)cc1,16µM*,2%,-10%,0,16µM*,-1%
CC(C)NS(=O)(=O)c1ccc(OCC(=O)NC(C)c2ccccc2)cc1 (stereo unspecified),0%,18%,24%,8,-1%,3%
O=C(COC(=O)c1c(F)cccc1F)Nc1ccc(N2CCCCC2)cc1,7%,6%,-1%,11,10%,1%
COc1ccc(CN2CCC2(C)C(=O)NCCNC(C)=O)c2ccccc12 (stereo unspecified),8%,-4%,10%,18,1%,nt
CCCCCC(=O)Nc1nc(C)c(-c2csc(Nc3cc(Cl)ccc3C)n2)s1,?,-26%,10%,6,18µM*,-1%
Nc1ncnc2c1ncn2[C@@H]1O[C@H](CNCc2ccccc2)[C@@H](O)[C@H]1O,-27%,-9%,-6%,6,-20%,7%
COc1ccc(OC)c(N/C(=N/C(=S)Nc2ccccc2)Nc2nc(C)cc(C)n2)c1,?,47%,25%,-2,8.2µM*,-2%
C#Cc1ccc([C@@H]2C=C(C(=O)N3CCN(Cc4ccc5c(c4)OCO5)CC3)O[C@H](OCC)[C@H]2CCCO)cc1,?,-25%,?,0,?,2%
Nc1ccc(C(=O)N/N=C/c2cn(Cc3ccccc3)c3ccccc23)cc1,-10%,0%,2.8µM*,i,-19%,-6%
O=C(Nc1ccccc1N1CCOCC1)c1ccc([N+](=O)[O-])o1,12µM*,-16%,-2%,-1,15µM*,nt
C[C@@H]1CN([C@H](C)CO)C(=O)CCCn2nncc2CO[C@H]1CN(C)S(=O)(=O)c1ccccc1,-1%,2%,2%,13,?,nt
O=C(NCc1cccc(Cl)c1)c1oc(=O)c2ccccc2c1-c1ccccc1,4%,-20%,-19%,nt,-1%,nt
CCN(CC)CCC(=O)Nc1cccc2c1C(=O)c1ccccc1C2=O,12µM*,-82%,?,nt,10µM*,-19%
SMILES,TDP1 cell CPT,HepG2 viability,TGFb SMAD3 inh,IL1B secr inh,DT40 TDP1 no CPT,ASM inhibitor
CC1(C(=O)Nc2ccc(Cl)cc2)Cc2c(-c3cccc(C(F)(F)F)c3)ccnc2O1 (stereo unspecified),?,-29%,?,-4,23µM*,nt
COc1cc(C(=O)NC2CC(C)(C)CC(C)(C)C2)ccc1OC1CCN(C(C)=O)CC1,?,-8%,?,3,?,0%
CCC(C)[C@H]1CNC(=O)C(=O)N1CCc1cccc(F)c1 (stereo partly specified),-7%,nt,nt,10,-9%,nt
O=C(CCC1CCCC1)Nc1cc(C(F)(F)F)ccc1N1CCOCC1,?,-5%,-4%,-2,?,-4%
O=C(NCCCN1CCc2ccccc2C1)Nc1ccc(Cl)cc1,16µM*,-57%,-16%,-55*,-27%,3%
COc1ccccc1CNc1nc(-c2ccoc2)nc2ccccc12,15µM*,nt,nt,nt,26µM*,nt
O=C(NCC(=O)N1CCN(c2ccccc2F)CC1)c1ccco1,-6%,14%,4%,4,-20%,0%
CC1CCN(Cc2c(C(=O)N/N=C/c3ccc(C(C)(C)C)cc3)nnn2-c2nonc2N)CC1,13µM*,-20%,-11%,43,13µM*,1%
CCOC(=O)c1cc(-c2ccccc2)n(CC(=O)NCc2ccccc2OC)c1C,16µM*,-7%,0%,nt,16µM*,nt
Cc1ccc(OCC(=O)NNc2c3ccccc3nc3ccccc23)cc1,?,-29%,-49%,-15,16µM*,-7%
O=C(Nc1csc([N+](=O)[O-])c1)Nc1c(Cl)cccc1Cl,?,-19%,-18%,-10,16µM*,-4%
OCCN1CCN(CC(O)COCCOc2ccc(Br)cc2)CC1 (stereo unspecified),?,12%,-11%,13,23µM*,-2%
O=C(Cc1cccs1)N(CC1CCCO1)C1(C(=O)NC2CCCC2)CCCCC1 (stereo unspecified),?,-4%,-13%,-18,16µM*,8%
CC(=NNc1nc2ccccc2s1)c1ncccn1,-76%,-36%,0.79µM*,0,0.021µM*,-6%
O=C(Nc1c2c(nc3ccccc13)CCCC2)c1ccccc1Cl,16%,-1%,?,49,-8%,-3%
COc1cc(OC)c(OC)cc1/C=N/NC(=O)c1cc(-c2cccn2C)n[nH]1,-3%,-69%,0%,5,2%,-6%
Clc1ccc(-c2nnc(-c3ccccc3)c(-c3ccccc3)n2)cc1,-13%,1%,-2%,-12,-30%,0%
Cc1ccc(Cl)cc1-c1cc(C(=O)NCC2CCCCC2)[nH]n1,?,-5%,8%,-51*,18µM*,nt
